Source: PubChem (National Center for Advancing Translational Sciences (NCATS))
SARS PLP yeast = qHTS of Yeast-based Assay for SARS-CoV PLP | Potency, µM (highest dose often 32.9 µM), inactives show at the top dose activity, positive = growth rescue, hits mostly activators | 0.19% of 330,000 active | S. cerevisiae expressing SARS-CoV PLpro, growth rescue | AID 485353, 2010; calls by dose curve; also: 0% is about no effect; nearly all actives have a fitted effect of over 55% in size
Pf growth 48h = Primary qHTS for delayed death inhibitors of the malarial parasite plastid, 48 hour incubation; P. falciparum luciferase growth in erythrocytes, 48 h; 5.9% of 310,000 active; Potency, µM (titrated, usually from 28.7 µM), without a hit: top-dose activity change, negative = inhibition, actives largely listed as inhibitors; also: % is scaled to controls: 0 for no effect and ±100 for the full control effect
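Luciferase-expressing parasites in RBCs, 2% Hct / 0.1% parasitemia final; RPMI 1640 + 0.5% Albumax; 37 C, 5% CO2, one generation; luminescence read-out, lower signal = inhibition.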
AmpC inh no detg = qHTS Inhibitors of AmpC Beta-Lactamase (assay without detergent); P00811; AmpC nitrocefin hydrolysis, absorbance 480 nm, 0.0001% Triton; AID 485341, 2010; Potency, µM (series often up to 57.1 µM), for inactives: top-dose activity change, negative = inhibition, actives largely listed as inhibitors; 0.52% of 330,000 active;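 also: plate controls were no compound for no effect and no enzyme for full effect; nearly all actives have a fitted effect of over 20% in size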
Target sequence (P00811 whole entry, looked up): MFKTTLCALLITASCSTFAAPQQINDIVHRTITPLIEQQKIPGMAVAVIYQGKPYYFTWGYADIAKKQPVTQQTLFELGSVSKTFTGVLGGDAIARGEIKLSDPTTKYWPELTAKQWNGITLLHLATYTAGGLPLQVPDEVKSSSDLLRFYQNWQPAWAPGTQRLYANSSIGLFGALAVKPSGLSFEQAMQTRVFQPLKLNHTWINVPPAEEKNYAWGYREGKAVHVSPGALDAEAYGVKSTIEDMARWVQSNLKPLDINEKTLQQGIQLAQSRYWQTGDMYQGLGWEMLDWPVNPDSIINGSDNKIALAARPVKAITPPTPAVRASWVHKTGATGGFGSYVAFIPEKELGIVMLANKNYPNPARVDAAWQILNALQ
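20 mM phosphate pH 7.0 + 0.01% (detergent screen) or 0.0001% Triton X-100; 5.3 nM AmpC reagent; cpd preinc 15 min RT; nitrocefin (800 uM stock) to start; A480 q20 s × 4 min; Activity was normalised to no-enzyme and no-compound control wells.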
Sm TGR block = qHTS Assay for the Inhibitors of Schistosoma Mansoni Peroxiredoxins; Schistosoma mansoni thioredoxin glutathione reductase (TGR), Q962Y6; purified TGR, DTNB reduction, TNB absorbance 405 nm; Potency, µM (series often up to 114 µM), for inactives: at the highest dose activity change, negative = inhibition, usual class: inhibitors; 3% of 360,000 active; also: % is scaled to controls: 0 for no effect and ±100 for the full control effect; nearly all actives have a fitted effect of over 60% in size
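TGR 20 nM + NADPH 100 uM (dispensed conc.), cpd preinc 15 min RT; start with NADPH (500 uM addition) then DTNB (15 mM addition). Kinetic TNB absorbance, 405 nm filter. Four-parameter Hill fit across titration.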
AmpC inh detg = qHTS Inhibitors of AmpC Beta-Lactamase (assay with detergent). 0.041% of 370,000 active. AmpC hydrolysis of nitrocefin, absorbance 480 nm, 0.01% Triton. Potency, µM (series often up to 114 µM), without a hit: at the highest dose activity change, negative = inhibition, usual class: inhibitors. P00811;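 also: 0% = no-compound wells and -100% = no-enzyme wells; nearly all actives have a fitted effect of over 25% in size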
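20 mM phosphate pH 7.0 + 0.01% (detergent screen) or 0.0001% Triton X-100; 5.3 nM AmpC reagent; cpd preinc 15 min RT; nitrocefin (800 uM stock) to start; A480 q20 s × 4 min; Activity was normalised to no-enzyme and no-compound control wells.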
Pf growth 96h = Primary qHTS for delayed death inhibitors of the malarial parasite plastid, 96 hour incubation | P. falciparum luciferase reporter growth, 96 h | Potency, µM (highest dose often 28.7 µM), inactives show at the top dose activity change, negative = inhibition, actives largely listed as inhibitors | 6.9% of 320,000 active; also: % is scaled to controls: 0 for no effect and ±100 for the full control effect
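Erythrocytes infected with luciferase-expressing P. falciparum were dispensed at 2% hematocrit and 0.05% parasitemia (final), then incubated with compounds 96 hours at 37 C in 5% CO2. Luminescence after detection reagent addition reported growth.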
* marks the source's active call; other numbers are inactive results; ? = inconclusive; . = no result shown; ! = not confirmed by another sample; [ ] = another dose, or the depositor's remark. Compounds with a hit are over-represented: about 12% of the library has one in this group of screens. Unless noted, calls follow the shape of the dose curve; as a rule, active = well fitted curve in the direction sought with a large enough effect; inconclusive = small, poorly fitted or top-dose-only effect, or another doubt; inactive = no such curve, though single readings can be large; an effect the other way counts as inactive or inconclusive. Potency is read from the fitted curve at half-maximal effect.

SMILES	SARS PLP yeast	Pf growth 48h	AmpC inh no detg	Sm TGR block	AmpC inh detg	Pf growth 96h
CCCCN1/C(=C/c2cccc[n+]2C)Sc2cc(NC(C)=O)ccc21	-3%	4.1µM*	-22%	15%	5%	11%
c1ccc(Cn2cnc3ccccc32)cc1	-4%	1%	-11%	1%	?	8.3µM*
O=C(OCC#CCSc1nnc(-c2cccc3ccccc23)o1)c1ccc2ccccc2c1	-4%	?	-21%	-22%	-10%	19%
COc1ccccc1S(=O)Cc1ccc(C(=O)NCc2ccccc2Cl)o1 (stereo not drawn)	4%	.	1%	16µM*	-7%	-11%
CC(Sc1nnc(-c2ccco2)n1-c1ccccc1)C(=O)NCC1CCCO1 (stereo not drawn)	1%	0%	3%	-24%	-10%	-17%
CCC1(C2=NCCN2)Cc2ccccc2O1 (stereo not drawn)	.	5%	-15%	-11%	?	7.6µM*!
CC(=O)c1ccc(S(=O)(=O)N2CCCC(N(C)CCc3ccccn3)C2)cc1 (stereo not drawn)	1%	-6%	31%	20µM*	4%	37%
CCOCc1c(C(=O)Nc2cc(OCC)c(N3CCOCC3)cc2OCC)oc2ccccc12	-5%	35%	-15%	-3%	9%	?
CSCc1cc(N(C)C)nc(SCc2ccc(Cl)c(Cl)c2)n1	-16%	10µM*	-13%	2%	-15%	?
CCCCCCn1c(C(C)NC(=O)c2ccco2)nc2ccccc21 (stereo not drawn)	0%	?	68%	40µM*	4%	?
CCC(C)Sc1ccc([C@@H]2[C@@H]3C(=O)N(CC)C(=O)[C@@H]3[C@]3(C(=O)OC)CCCCN23)cc1OC (stereo partly drawn)	-7%	.	259%	.	.	.
CC1(C)CC(=O)C2=C(C1)NC1=C(C(=O)c3ccccc31)C2c1ccccc1 (stereo not drawn)	?	13µM*	-29%	?	-4%	?
CC(NC(=O)C1CCCN(C(=O)c2ccc(Cl)cc2)C1)c1cccc(C(F)(F)F)c1 (stereo not drawn)	3%	13µM*	114%	-25%	-5%	?
COc1cc2c(cc1NC(=O)c1ccccc1C)n(C)c(=O)n2C	.	.	.	-2%	13%	.
CCCCNC(=O)O[C@H]1C[C@@H]2CCN3C(=O)CCC[C@H]([C@H]1Cc1ccccc1)[C@H]23	0%	2%	61%	-29%	-14%	-14%
COC(=O)C1=C(C)N(Cc2ccccc2)C(=NCc2cc(OC)c(OC)c(OC)c2)N[C@H]1c1ccc(Br)cc1	3%	-2%	132%	-6%	?	29%
C=CCn1c(SCC(=O)Nc2ccccc2OC)nnc1-c1ccco1	1%	-25%	-12%	45µM*	-3%	-28%
CCOc1ccc(NCc2nc3ccccc3n2CCOc2ccccc2)cc1	-84%	79%	-49%	1%	-6%	6.6µM*
CC(=O)c1cccc(NC(=O)N2CCCC2C(=O)NCc2ccccc2)c1 (stereo not drawn)	13%	14%	-18%	2%	7%	30%
Cc1ccc(C(C(=O)NC2CCCC2)N(Cc2ccc3c(c2)OCO3)C(=O)Cc2cccs2)cc1 (stereo not drawn)	-2%	13µM*	-24%	-10%	-15%	-2%
CCOC(=O)c1ccccc1NS(=O)(=O)c1ccc(N2CCCCS2(=O)=O)cc1	.	.	.	9%	12%	.
CCOC(=O)CN1C(=O)NC2(CCCc3ccccc32)C1=O (stereo not drawn)	0%	9%	-27%	9%	-4%	27%
CCOC(=O)Cn1c(C)[n+](CC(=O)c2ccccc2)c2ccccc21	0%	?	-11%	18%	5%	5.2µM*
CCOC(=O)c1[nH]c2c(c1C)C(=O)CC(c1ccco1)C2 (stereo not drawn)	-7%	13µM*	-30%	40µM*	?	14%
CC(C)c1ccc(C2NC(=O)c3ccccc3O2)cc1 (stereo not drawn)	1%	17%	-14%	-9%	5%	11%
